About 83,000 compounds went through this panel and 20% of them were active in at least one assay; those are over-represented in the sample as a whole.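 Activity criterion: percent growth below 10, measured after cells in 96-well plates were exposed to a single compound concentration for 48 hours.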 A number with no mark means an inactive call. The source made the active and inactive calls.

Results on eight molecules are retold here after PubChem BioAssay (NCI).

Common to all, as to assay: NCI-60 one-dose screen, 48 h (100 = growth as untreated, 0 = no growth, -100 = all killed)
The subject of one experiment is SK-MEL-2 melanoma. The note with it: 10 µM unless noted.
The next experiment relates to EKVX NSCLC. The settings on record: 10 µM unless noted.
The next experiment deals with SN12C renal. The settings on record: 10 µM unless noted.
The next experiment has as its system UO-31 renal. The settings on record: 10 µM unless noted.
In a further experiment the test system is TK-10 renal. The settings on record: 10 µM unless noted.
A further experiment deals with ACHN renal. The note with it: 10 µM unless noted.
Another experiment concerns CAKI-1 renal. The settings on record: 10 µM unless noted.
Another experiment concerns A498 renal. The settings on record: 10 µM unless noted.
A further experiment has as its system CCRF-CEM leukemia. The settings on record: 10 µM unless noted.
The test system of another experiment is MOLT-4 leukemia. The settings on record: 10 µM unless noted.
Another experiment relates to SR leukemia. The note with it: 10 µM unless noted.
The test system of a further experiment is RPMI-8226 leukemia. The settings on record: 10 µM unless noted.
The subject of the next experiment is OVCAR-8 ovarian. The settings on record: 10 µM unless noted.
The subject of the next experiment is OVCAR-5 ovarian. The settings on record: 10 µM unless noted.
For a further experiment, the system named is OVCAR-4 ovarian. The note with it: 10 µM.
In the next experiment the test system is SK-OV-3 ovarian. The settings on record: 10 µM unless noted.
The next experiment deals with IGROV1 ovarian. The note with it: 10 µM unless noted.
The next experiment has as its system OVCAR-3 ovarian. The note with it: 10 µM unless noted.
The next experiment deals with HS 578T breast. The settings on record: 10 µM unless noted.
For a further experiment, the system named is NCI/ADR-RES ovarian. The settings on record: 10 µM unless noted.

`CCOC(=O)/C(C#N)=C(\C)CCc1ccccc1`: the growth with SK-MEL-2 melanoma was 106%; with EKVX NSCLC, 105%; with SN12C renal, 118%; in the experiment on UO-31 renal it was 99.6%; in the experiment on TK-10 renal, 140%; in the experiment with ACHN renal, 101%. Besides, the growth in the experiment with CAKI-1 renal was 80.9%; in the experiment on A498 renal, 77.9%; with CCRF-CEM leukemia it was 102%; with MOLT-4 leukemia, 153%; in the experiment on SR leukemia, 153%; with RPMI-8226 leukemia it was 61.1%. Also, the growth in the experiment on OVCAR-8 ovarian is 103%; in the experiment on OVCAR-5 ovarian it was 108%; with OVCAR-4 ovarian it was 58.9%; with SK-OV-3 ovarian, 125%; with IGROV1 ovarian it was 81.2%; in the experiment with OVCAR-3 ovarian, 118%. Further, the growth with HS 578T breast was 98.7%; in the experiment with NCI/ADR-RES ovarian, 98.8%.
On to `Cn1ncc2c(Nc3ccc(O)cc3)nc(Cl)nc21`, for which the growth in the experiment with SK-MEL-2 melanoma is 106%; in the experiment on EKVX NSCLC, 87.8%; with SN12C renal it was 96.8%; with UO-31 renal, 84%; in the experiment on TK-10 renal, 102%; in the experiment with ACHN renal it was 88%. The growth was 92.9% with CAKI-1 renal; 111% in the experiment on A498 renal; 92.1% in the experiment on CCRF-CEM leukemia; 94.2% in the experiment on MOLT-4 leukemia; 75.3% in the experiment with SR leukemia; 79.4% in the experiment on RPMI-8226 leukemia. The growth with OVCAR-8 ovarian was 104%; in the experiment with OVCAR-5 ovarian, 105%; in the experiment on OVCAR-4 ovarian, 105%; with SK-OV-3 ovarian, 105%; in the experiment with IGROV1 ovarian, 92.9%; with OVCAR-3 ovarian, 117%. For the same molecule, the values for the growth with HS 578T breast and with NCI/ADR-RES ovarian were 102% and 97.3%, respectively.
With `CCNc1cc2c(cc1Br)-c1ccccc1C2=O`, the growth in the experiment with SK-MEL-2 melanoma was 98%; in the experiment with EKVX NSCLC, 71.5%; in the experiment with SN12C renal, 94.5%; in the experiment on UO-31 renal it was 55.1%; in the experiment with TK-10 renal it was 104%; in the experiment with ACHN renal it was 98.2%. For the same molecule, the growth in the experiment with CAKI-1 renal is 74.5%; with A498 renal it was 93.4%; with CCRF-CEM leukemia it was 97.2%; in the experiment with MOLT-4 leukemia, 98.3%; in the experiment on SR leukemia, 91.6%; in the experiment on RPMI-8226 leukemia, 100%. Moreover, the growth in the experiment with OVCAR-8 ovarian is 90.1%; in the experiment on OVCAR-5 ovarian, 115%; in the experiment with OVCAR-4 ovarian it was 92.5%; with SK-OV-3 ovarian, 90.4%; in the experiment on IGROV1 ovarian, 82%; in the experiment on OVCAR-3 ovarian, 91.8%. Besides, the growth is 96.8% in the experiment on HS 578T breast and 96% in the experiment with NCI/ADR-RES ovarian.
As to `Nc1nc(Cl)c2ncn(Cc3cc4c(cc3I)OCO4)c2n1`, the growth in the experiment with SK-MEL-2 melanoma was 57.1%; in the experiment on EKVX NSCLC it was 95.8%; in the experiment on SN12C renal, 33%; in the experiment on UO-31 renal, 34.7%; in the experiment on TK-10 renal it was 23.6%; in the experiment on ACHN renal, 56.7%. In addition, the growth with CAKI-1 renal was 47.5%; in the experiment with A498 renal, 61.8%; in the experiment with CCRF-CEM leukemia, 26.3%; with MOLT-4 leukemia it was 52.6%; in the experiment with SR leukemia it was 9.76% (active); with RPMI-8226 leukemia it was 34.8%. In addition, the growth is 60.7% in the experiment with OVCAR-8 ovarian; 72.8% in the experiment with OVCAR-5 ovarian; 79.7% in the experiment with OVCAR-4 ovarian; 58.7% with SK-OV-3 ovarian; 83.2% in the experiment with IGROV1 ovarian; 41.9% in the experiment on OVCAR-3 ovarian. For the same molecule, the growth in the experiment with HS 578T breast was 81.2%; with NCI/ADR-RES ovarian, 58%.
As for `CCOc1ccc2sc(NS(=O)(=O)c3ccc(N)cc3)nc2c1`, the growth in the experiment with SK-MEL-2 melanoma is 109%; in the experiment with EKVX NSCLC, 103%; with SN12C renal it was 98.2%; with UO-31 renal it was 91.2%; with TK-10 renal, 124%; with ACHN renal, 108%. The growth was 89.4% in the experiment with CAKI-1 renal; 115% in the experiment with A498 renal; 99.1% in the experiment with CCRF-CEM leukemia; 104% with MOLT-4 leukemia; 95.4% in the experiment on SR leukemia; 96.5% in the experiment with RPMI-8226 leukemia. The growth was 105% with OVCAR-8 ovarian; 109% in the experiment on OVCAR-5 ovarian; 105% in the experiment with OVCAR-4 ovarian; 101% with SK-OV-3 ovarian; 95.8% in the experiment on IGROV1 ovarian; 115% in the experiment on OVCAR-3 ovarian. In addition, the growth is 106% in the experiment on HS 578T breast and 113% in the experiment with NCI/ADR-RES ovarian.
In the case of `CCN(CC)c1ccc(/C=C/C=C2\NC(=O)NC2=O)cc1`, the growth is -13.5% (active) in the experiment on SK-MEL-2 melanoma; 61.5% in the experiment with EKVX NSCLC; 47.4% in the experiment on SN12C renal; 36.4% in the experiment with UO-31 renal; 8.35% (active) with TK-10 renal; 47.2% in the experiment on ACHN renal. The growth with CAKI-1 renal was 16.7%; with A498 renal it was 22.4%; in the experiment on CCRF-CEM leukemia, 40%; with MOLT-4 leukemia it was 41.1%; in the experiment on SR leukemia it was 21.1%; in the experiment with RPMI-8226 leukemia it was 41%. For the same molecule, the growth with OVCAR-8 ovarian is 36%; in the experiment with OVCAR-5 ovarian, 58.1%; in the experiment with OVCAR-4 ovarian, 50.5%; in the experiment with SK-OV-3 ovarian, 29.1%; in the experiment with IGROV1 ovarian it was 49.7%; in the experiment on OVCAR-3 ovarian, 25.5%. In addition, the growth with HS 578T breast is 50.4%; in the experiment with NCI/ADR-RES ovarian, 3.98% (active).
In the case of `COC(=O)[C@@H](NC(=O)NC(=O)NC(=O)CI)C(C)C`, the growth is 87.4% in the experiment with SK-MEL-2 melanoma; 95.7% in the experiment with EKVX NSCLC; 90.1% with SN12C renal; -15.4% (active) in the experiment on UO-31 renal; 89.8% in the experiment on TK-10 renal; 79.8% with ACHN renal. Besides, the growth is -61.6% (active) with CAKI-1 renal; 87.9% in the experiment with A498 renal; -32.9% (active) in the experiment on CCRF-CEM leukemia; 10.6% in the experiment with MOLT-4 leukemia; -46.6% (active) in the experiment on SR leukemia; 74.5% in the experiment on RPMI-8226 leukemia. The growth was 90.9% in the experiment with OVCAR-8 ovarian; 90.9% in the experiment with OVCAR-5 ovarian; 72.7% in the experiment with OVCAR-4 ovarian; 80.9% in the experiment with SK-OV-3 ovarian; 101% with IGROV1 ovarian; 7.92% (active) in the experiment on OVCAR-3 ovarian. Further, the growth in the experiment with HS 578T breast was 86.8%; with NCI/ADR-RES ovarian it was 101%.
On to `Cc1ccc(Oc2c(/C=N/NC(=O)Cn3c(=O)sc4ccccc43)c(C)nn2-c2ccccc2)cc1`, for which the growth in the experiment with SK-MEL-2 melanoma was 75.5%; in the experiment on EKVX NSCLC, 38%; with SN12C renal, 29.5%; in the experiment on UO-31 renal, 25.8%; with TK-10 renal, 62.4%; with ACHN renal, 43.2%. Moreover, the growth in the experiment on CAKI-1 renal was 28.8%; in the experiment with A498 renal, 78.2%; in the experiment on CCRF-CEM leukemia it was 40.8%; in the experiment with MOLT-4 leukemia, 8.72% (active); with SR leukemia, 41.8%; with RPMI-8226 leukemia, 32.8%. The growth with OVCAR-8 ovarian was 54.8%; in the experiment with OVCAR-5 ovarian it was 74.1%; with OVCAR-4 ovarian, 46.2%; with SK-OV-3 ovarian, 66.6%; in the experiment on IGROV1 ovarian, 44.4%; in the experiment with OVCAR-3 ovarian, 54.2%. Besides, the growth in the experiment on HS 578T breast was 63.2%; with NCI/ADR-RES ovarian, 50.2%.
